The record followed here is PubChem BioAssay AID559 (PCMD, 2006).

Hit rate of the full screen: of about 62,000 compounds, about 100 (0.2%) were called active. Cut-off read from the data, not from the text of the source: active = inhibition above about 20%; inactive = the rest. The sample as a whole holds a higher share of actives than the screen did.

Chain of DNA-directed RNA polymerase subunit beta (Escherichia coli (strain K12)) (P0A8V2 whole entry, looked up): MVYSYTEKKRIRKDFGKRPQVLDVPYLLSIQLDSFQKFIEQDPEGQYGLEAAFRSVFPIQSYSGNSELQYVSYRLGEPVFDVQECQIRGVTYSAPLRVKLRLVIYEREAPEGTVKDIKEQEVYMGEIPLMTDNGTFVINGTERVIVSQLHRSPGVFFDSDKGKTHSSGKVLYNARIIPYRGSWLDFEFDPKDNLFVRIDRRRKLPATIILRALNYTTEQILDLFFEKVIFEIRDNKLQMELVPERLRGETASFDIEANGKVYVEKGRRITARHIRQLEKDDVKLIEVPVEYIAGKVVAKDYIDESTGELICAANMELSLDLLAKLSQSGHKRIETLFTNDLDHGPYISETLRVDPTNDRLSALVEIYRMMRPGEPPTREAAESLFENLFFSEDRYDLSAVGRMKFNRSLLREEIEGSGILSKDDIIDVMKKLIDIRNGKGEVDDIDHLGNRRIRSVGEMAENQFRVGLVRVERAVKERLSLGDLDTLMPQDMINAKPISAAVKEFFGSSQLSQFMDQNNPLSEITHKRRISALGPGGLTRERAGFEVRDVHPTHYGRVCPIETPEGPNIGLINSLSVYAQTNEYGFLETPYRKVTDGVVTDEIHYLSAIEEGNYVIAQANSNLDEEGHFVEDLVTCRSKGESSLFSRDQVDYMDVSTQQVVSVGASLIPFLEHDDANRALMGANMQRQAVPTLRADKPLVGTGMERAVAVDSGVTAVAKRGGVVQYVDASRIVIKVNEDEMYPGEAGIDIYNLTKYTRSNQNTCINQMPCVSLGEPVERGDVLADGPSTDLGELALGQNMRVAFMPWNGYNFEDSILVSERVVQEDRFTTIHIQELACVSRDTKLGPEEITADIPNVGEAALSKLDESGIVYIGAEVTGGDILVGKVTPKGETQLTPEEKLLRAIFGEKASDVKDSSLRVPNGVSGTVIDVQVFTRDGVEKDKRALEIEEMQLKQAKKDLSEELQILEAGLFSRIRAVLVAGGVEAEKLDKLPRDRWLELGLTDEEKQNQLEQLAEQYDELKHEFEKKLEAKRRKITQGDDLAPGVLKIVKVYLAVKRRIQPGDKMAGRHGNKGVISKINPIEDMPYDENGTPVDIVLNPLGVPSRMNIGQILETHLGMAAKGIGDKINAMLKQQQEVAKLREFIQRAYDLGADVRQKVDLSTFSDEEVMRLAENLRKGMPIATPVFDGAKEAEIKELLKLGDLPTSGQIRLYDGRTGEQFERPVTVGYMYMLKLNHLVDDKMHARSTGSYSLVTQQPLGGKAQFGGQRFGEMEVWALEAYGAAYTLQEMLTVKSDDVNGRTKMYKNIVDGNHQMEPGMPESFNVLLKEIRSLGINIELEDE

The assay has as its target DNA-directed RNA polymerase subunit beta (Escherichia coli (strain K12)) (UniProt P0A8V2). Description: bacterial RNA polymerase transcription inhibition – biochemical (AID 559).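 Note: 0% = enzyme without compound and 100% = no enzyme blank.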 The settings on record: E. coli RNA polymerase, fluorescence transcription assay; stronger effect = higher value;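 tested at 10 µM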.
One may read the inhibition as the drop in the measured response relative to a control, in per cent. As to `O=C1CCC(Cc2ccccc2)N1` (configuration not stated), the inhibition is 6.1% (inactive). Turning to `COc1ccccc1C1/C(=C(/O)c2ccc(C)cc2)C(=O)C(=O)N1Cc1ccco1` (configuration not stated), the inhibition is 10.3% (inactive).

As to `CCOc1ccccc1Nc1nnc(SCc2ccc(C(=O)OC)o2)s1`, the inhibition is 3.87% (inactive). Then `CC1=C(C)CC2C(=O)N(c3cccc4ccccc34)C(=O)C2C1` (configuration not stated), with 5.39% (inactive). Then `O=C(Nc1cccc(Cl)c1)OCc1ccccn1`, with 5.59% (inactive); and `Cc1csc(NC(=O)NC2(C(F)(F)F)Oc3ccccc3O2)n1`, with 30.9% (active). As for `Cc1ccccc1C(=O)Nc1cccc(-c2nnc(SCC(=O)O)n2C)c1`, the figure is 12.2% (inactive).

With `Cc1nn(C)c(C)c1S(=O)(=O)N1CCc2ccccc21`, the inhibition is 27.2% (active).

As for `Cc1ccccc1CN1CCN(CC(=O)NCc2ccccn2)C1=O`, the inhibition is -3.92% (inactive). Regarding `O=C(COC(=O)c1ccccc1C(=O)c1ccccc1)c1ccco1`, the inhibition is 4.61% (inactive). Then `CC(=O)c1cccc(NC(=O)N2CCCC2C(=O)NCCC(C)C)c1` (configuration not stated), with 6.83% (inactive); and `CCn1c(CSc2ncccn2)nnc1SCC(=O)N1c2ccccc2CC1C` (configuration not stated), with 4.54% (inactive).

For the molecule `CCn1c(SCC(=O)Nc2cccc(F)c2)nnc1-c1cc2cc(Br)ccc2o1`, the inhibition is 9.56% (inactive). With `CSc1nc2ccc(S(=O)(=O)N3CCc4ccccc43)cc2s1`, the inhibition is 0.59% (inactive).

As for `CCc1cccc2c3c([nH]c12)C(CC)(CC(=O)O)OCC3` (configuration not stated), the inhibition is 8.22% (inactive).

As to `C[C@H](NC(=O)OC(C)(C)C)c1nnc(SCC(N)=O)o1`, the inhibition is -0.35% (inactive). Then `Cc1ccc(C(=O)CSc2nc3ccccc3c(=O)n2N)o1`, with 4.54% (inactive); and `Cc1noc(NS(=O)(=O)c2ccc(NC(=O)C34CCC(CC3)C4)cc2)c1C`, with 3.43% (inactive). As for `Cc1ccc2c(c1)sc1ncc(NC(=O)c3ccccc3)c(=O)n12`, the figure is -11.4% (inactive). As for `CC(=O)Nc1cccc2c1[n+]([O-])c(C)c(C)[n+]2[O-]`, the figure is -3.37% (inactive); as for `Cc1cc(C)nc(NC(=O)Nc2ccccc2C(F)(F)F)n1`, 3.47% (inactive); as for `Cc1csc(NC(=O)CN2CCCCCC2)n1`, 10.6% (inactive). As to `CC(C)N(C(=O)Cn1c(SCC(=O)N2CCN(c3ccccc3)CC2)nc2ccccc21)C(C)C`, the inhibition was 5.85% (inactive). Then `Cc1ccc(O)c(NC(=O)COc2cc(C)ccc2C)c1`, with 4.28% (inactive). As for `Cc1nnc(NC(=O)CSc2nccn2-c2cccc(C)c2C)s1`, the figure is 8.46% (inactive); as for `O=C(CNS(=O)(=O)c1cccc(C(F)(F)F)c1)Nc1ccccc1F`, 12.6% (inactive); as for `Cc1ccc(-c2ccc(=O)n(CC(=O)NCCCN3CCCCC3)n2)cc1`, 5.27% (inactive).
